According to PubChem BioAssay (NCI):
This is part of a sample that, as a whole, favours compounds with a hit. Of some 79,000 tested, about 15% had one in any assay. Activity calls are given as the source filed them. Cut-off read from the data, not from the text of the source: active = growth inhibition above about 70%; inactive = the rest.

Key:
[1] = NCI Yeast Anticancer Drug Screen. Data for the rad50 strain (AID 155);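 note: 0% = growth of vehicle-only cultures of the same strain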; conditions: S. cerevisiae rad50 strain growth inhibition; at 50.0 µM; hits give high values
Summary of the method: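 DNA repair mutant yeast, compound exposure, growth read-out; inhibition is taken relative to vehicle.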

[2] = NCI Yeast Anticancer Drug Screen. Data for the mec2-1 strain (AID 157); conditions: S. cerevisiae mec2-1 strain, at 50.0 µM, hits give high values
Summary of the method: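 Strain: mec2-1 (DNA repair/cell cycle alteration). Compound exposure, then growth measured; inhibition expressed relative to vehicle.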

[3] = NCI Yeast Anticancer Drug Screen. Data for the sgs1 mgt1 strain (AID 161);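 note: 0% = growth of cultures given vehicle only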; conditions: S. cerevisiae sgs1 mgt1 strain, at 50.0 µM, hits give high values
Summary of the method: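 Test agents were incubated with a DNA-repair-mutant yeast strain. Growth was then read and compared against vehicle-treated controls.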

[4] = NCI Yeast Anticancer Drug Screen. Data for the cln2 rad14 strain (AID 165);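 note: 0% = growth equal to vehicle treated cultures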; conditions: S. cerevisiae cln2 rad14 strain, at 50.0 µM, hits give high values
Summary of the method: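 Compounds are applied to the cln2 rad14 yeast strain, and growth is then compared with that of vehicle-treated cultures to give inhibition.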

[5] = NCI Yeast Anticancer Drug Screen. Data for the bub3 strain (AID 167); conditions: S. cerevisiae bub3 mutant strain, at 50.0 µM, hits give high values
Summary of the method: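 In this screen, a yeast mutant lacking normal mitotic checkpoint function is challenged with compound. Relative growth versus vehicle gives the inhibition value.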

[6] = NCI Yeast Anticancer Drug Screen. Data for the mlh1 rad18 strain (AID 175); conditions: S. cerevisiae mlh1 rad18 strain growth inhibition; at 50.0 µM; hits give high values
Summary of the method: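 Read-out is yeast growth inhibition, calculated against vehicle-only controls. The compound was applied to a strain engineered with DNA damage repair alterations.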

Measured: growth inhibition

Nc1nnc(-c2ccc(Br)cc2)o1
inactive: [1] 3.05% | [2] -16.9% | [3] -14.2% | [4] -5% | [5] -25.9% | [6] 5%

C/C=C(/C)C1(O)CCCCC1O (stereo not given)
inactive: [1] -4.2% | [2] 1.15% | [3] 1.2% | [4] -2.7% | [5] -4% | [6] -11.3%

O/N=C/C(=Nc1ccc2ccccc2c1)NO
inactive: [1] 41% | [2] 3.25% | [3] -4.5% | [4] -18.2% | [5] -8.45% | [6] 23.5%

CCCCCCC(C(=O)O)C(=O)O
inactive: [1] -20.8% | [2] -15.4% | [3] 23.6% | [4] 13.2% | [5] 1.15% | [6] -5.6%

c1ccc2cc3c(cc2c1)OP1(=NP2(=NP4(=N1)Oc1cc5ccccc5cc1O4)Oc1cc4ccccc4cc1O2)O3
inactive: [1] 67.7% | [2] 28.1% | [3] 33.6% | [4] 18.8% | [5] 15.7% | [6] 12.6%

CCOC(=O)Cn1cnc2sc3c(c2c1=O)CCCC3
inactive: [1] 13.4% | [2] 21.1% | [3] 30.6% | [4] 28.7% | [5] 19.4% | [6] 35.9%

CC1(Br)CC2OC3(Br)C=CC(C)(O)C2(CC1=O)C3(C)C (stereo not given)
inactive: [1] 27.2% | [2] 10.8% | [3] 13.4% | [4] 15.7% | [5] 20.4% | [6] 25.9%

CC(=O)Nc1ccc2nc(N)sc2c1
inactive: [1] 13% | [2] 5.55% | [3] -16.1% | [4] -3.65% | [5] 3.8% | [6] 6.6%

CC(=O)OCC1OC(n2cnc3c(Cl)nc(Cl)nc32)CC1OC(C)=O (stereo not given)
inactive: [1] 37.3% | [2] 20.9% | [3] 24.4% | [4] 30.4% | [5] 5.2% | [6] 34.9%

Cn1cnnc1Sc1c([N+](=O)[O-])ncn1C
inactive: [1] -3.3% | [2] -5.25% | [3] -5% | [4] 22.5% | [5] 15.6% | [6] -11.6%

Cc1ccc(N(C(=O)CC(=O)N/N=C/c2ccccc2O)C(=O)c2ccccc2)cc1
inactive: [1] -6.55% | [2] -16.8% | [3] -2.05% | [4] 8.2% | [5] -27.1% | [6] -10.8%

O=C1/C(=C/c2ccco2)SC(=S)N1C1c2ccccc2Oc2ccccc21
inactive: [1] 25% | [2] 6.65% | [3] 67.2% | [4] 45.6% | [5] -0.4% | [6] 24.8%

CC(C)NC(=O)CCC(=O)O
inactive: [1] -14.9% | [2] 21.6% | [3] -17.9% | [4] -5.65% | [5] 12.1% | [6] 0.5%

CN(CN(C)/N=C/c1cccc([N+](=O)[O-])c1)/N=C\c1cccc([N+](=O)[O-])c1
inactive: [1] -0.05% | [2] -11.6% | [3] -2.9% | [4] -40.9% | [5] 4.95% | [6] -14.3%

Cc1ncc(CO)c(/C=N/NC(N)=S)c1O
inactive: [1] 3.3% | [2] -13.9% | [3] 3.7% | [4] -34.9% | [5] 0.05% | [6] 13.6%

Cc1cn(C2CC(N)C(C(=O)NCC(=O)O)O2)c(=O)[nH]c1=O (stereo not given)
inactive: [1] -19.9% | [2] -54.5% | [3] -0.6% | [4] 2.65% | [5] -40.1% | [6] -26.1%

O=[N+]([O-])c1cccnc1Sc1ncccn1
inactive: [1] -7.25% | [2] -12.2% | [3] -10.2% | [4] -23.1% | [5] -25.6% | [6] -6.2%

CC(NC(CC12CC3CC(CC(C3)C1)C2)C(N)=O)c1ccccc1 (stereo not given)
inactive: [1] -17.8% | [2] -20.8% | [3] -2.3% | [4] 14.1% | [5] 15.3% | [6] -18.4%

N#C/C(=C\c1cc(F)cc(F)c1)c1ccccn1
inactive: [1] 9.7% | [2] -0.95% | [3] 0.65% | [4] 3.25% | [5] 3.2% | [6] 30.2%

CC(C)CC1OCC(C)(C)C(C(C)C)O1 (stereo not given)
inactive: [1] -8% | [2] -6.1% | [3] -17.4% | [4] 2% | [5] -0.4% | [6] 0.4%

COC(=O)C1C=CN(N(C)C)C2=C1C(=O)c1c(O)cccc1C2=O (stereo not given)
active: [1] 86% | [2] 93% | [3] 89.2% | [4] 88.1% | [5] 89.5% | [6] 90.2%

CC(=O)/C(=C/n1ccc(=O)[nH]c1=S)C(=O)Nc1ccc([N+](=O)[O-])cc1
inactive: [1] -18.3% | [2] -18.8% | [3] -38.2% | [4] -20.4% | [5] -2.85% | [6] -10.9%

CCOC(=O)CC(=O)Cc1oc2c(C(C)=O)c(O)c(C)c(O)c2c1C
inactive: [1] -0.8% | [2] 7% | [3] -0.2% | [4] 6.05% | [5] 2.85% | [6] 14.8%

CCN(CC)C(=O)COc1ccc(Cl)c(C)c1
inactive: [1] 9.5% | [2] 3.45% | [3] 6.4% | [4] 27.6% | [5] 33.6% | [6] 19.4%

C(=Nc1ccc2c(c1)Cc1ccccc1-2)c1ccc2c(c1)OCO2
inactive: [1] 8.75% | [2] -10.1% | [3] 9.75% | [4] -2.1% | [5] 3.05% | [6] 15.4%

CCOC(=O)C1Cc2c([nH]c(=O)[nH]c2=O)OC1c1ccc(OC)cc1 (stereo not given)
inactive: [1] 26.4% | [2] 7.1% | [3] 6.3% | [4] 19.4% | [5] 27.1% | [6] 8.5%

CCCCC(CC)CN(CC)CC (stereo not given)
inactive: [1] -11.1% | [2] -4.25% | [3] -26.5% | [4] -10.4% | [5] 2.8% | [6] 4.85%

COc1ccc(OC)c2c(=O)cc(C)oc12
inactive: [1] -15.7% | [2] -7.8% | [3] -16.3% | [4] -3.4% | [5] -7.65% | [6] -10.4%

Cc1cc(C)c[n+](-c2nc3c([O-])n(C)c(=O)n(C)c-3n2)c1
inactive: [1] -5.35% | [2] 3.15% | [3] -17.8% | [4] -5.45% | [5] -8.25% | [6] -4.15%

CC(C)(C)CI
inactive: [1] 15.6% | [2] 3.85% | [3] 7.65% | [4] 4.9% | [5] -11.2% | [6] -35.3%

CC(C)C(NCc1c(O)ccc2c(-c3ccccc3)cc(=O)oc12)C(=O)O (stereo not given)
inactive: [1] -33.5% | [2] -21.6% | [3] -19% | [4] -12.2% | [5] -35.5% | [6] -10.2%

COc1ccc2c(c1)N1CCc3cc(OC)c(OC)cc3C1C2 (stereo not given)
inactive: [1] 15.8% | [2] -5.15% | [3] 25.2% | [4] 9.5% | [5] 25% | [6] 34.4%

CC(=N\N=C\c1ccccn1)/C(C)=N/N=C(C)/C(C)=N/N=C(C)/C(C)=N/N=C/c1ccccn1
inactive: [1] 31.7% | [2] 22.2% | [3] 21.4% | [4] 14.2% | [5] 15.2% | [6] -34%

O=C(NNC(=O)c1cccc(Br)c1)c1ccccc1
inactive: [1] 4.05% | [2] -37.6% | [3] -0.1% | [4] 5.65% | [5] -7.15% | [6] -3.15%

CCCC1(C(=O)O)NC(=O)NC1=O (stereo not given)
inactive: [1] -4.7% | [2] -11.3% | [3] -14.7% | [4] -12.6% | [5] -1.1% | [6] -8.1%

O=C(On1nnc2ccccc2c1=O)c1ccccc1
inactive: [1] 29.7% | [2] 20.4% | [3] 22.8% | [4] -7.25% | [5] -3.25% | [6] 12.8%

Cc1c([N+](=O)[O-])ccc2c1C(=O)c1ccccc1C2=O
inactive: [1] -41.6% | [2] -0.35% | [3] -39.9% | [4] 2.7% | [5] -5.7% | [6] 39.5%

COc1ccc(-n2c(=O)c(N=Nc3ccc(Cl)cc3)c(O)n(-c3ccc(I)cc3)c2=S)cc1
inactive: [1] 49.8% | [2] 5.45% | [3] 33.4% | [4] -3.7% | [5] 0.8% | [6] 22.4%

CCCCOCN1COCN(COCCCC)C1=O
inactive: [1] -2.3% | [2] -17.4% | [3] -0.45% | [4] 6.95% | [5] 18.1% | [6] 6.2%

CCOP(=O)(OCC)C1=C(P(=O)(OCC)OCC)C(F)(F)C1(F)F
inactive: [1] -9.35% | [2] -5% | [3] -6.7% | [4] -13.1% | [5] -0.95% | [6] -6.3%
